Results from PubChem BioAssay (NCATS).
Records with an inconclusive call do not appear. Active and inactive are the calls of the source. Unless noted, calls come from the whole dose curve; as a rule, active = well fitted curve in the direction sought with a large enough effect; inconclusive = small, poorly fitted or top-dose-only effect, or another doubt; inactive = no such curve, though single readings can be large; an effect the other way counts as inactive or inconclusive. Starred links: 1 amine or outer side, 2 acyl side, 3 side chain; linkers in the order of their positions; H or OH if unused. Positions of bridges follow the written chain, without caps; N, C: chain ends. Non-standard residues stand in square brackets, D forms with d. Residues, ends and D or L forms follow the SMILES beside them. *: point of attachment. X1 = NC1=N[C@@H](O)C[C@@H]([C@@H](N[*:1])C(=O)[*:2])N1; ΔAla(Z-3-ureido) = NC(=O)N/C=C(\N)C(=O)O; β3hOrn = NCCC[C@H](N)CC(=O)*; Dap = NC[C@H](N)C(=O)O

Assays:
[1] = AP1 Signaling Pathway (AID 357; active = well fitted curve in either direction with a large enough effect, not every such curve was filed as active;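 note: ME-180 reporter cells stimulated with EGF at its EC50 level; % is set by controls: 0 for no effect and ±100 for the full control effect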)
Outline: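 First, ME-180 AP-1-bla cells were cultured overnight at 37 °C in low-serum Opti-MEM. Next, titrated compounds with EC50 EGF were incubated 5 hours. Finally, CCF4 was added for 2.5 hours and the 460/530 nm ratio recorded.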

[2] = NFAT Signaling Pathway (AID 444; active = well fitted curve in either direction with a large enough effect, not every such curve was filed as active;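 note: carbachol stimulus at about its EC50 of 1 µM final; % is set by controls: 0 for no effect and ±100 for the full control effect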); conditions: Jurkat NFAT-bla M1, carbachol, beta-lactamase ratio, 5 h; at 17.2 µM (top of the series) unless noted
Outline: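 Jurkat cells with NFAT-driven β-lactamase reporter and co-expressed M1 receptor, stimulated with carbachol (final 1 uM, ~EC50), compound titration, 5 h at 37 °C. CCF4 loaded 1 h at RT; 460/530 nm ratio gave %activity and AC50.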

[3] = target: Glucocorticoid receptor (Homo sapiens) (UniProt P04150); test: GR-GFP Redistribution (AID 450;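 active = compounds whose dose series gives a full or clear partial fitted curve of increased nuclear translocation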; note: potency is the fitted concentration of half-maximal effect); conditions: U2OS GR-GFP nuclear translocation, laser cytometry, 2 h
Glucocorticoid receptor (Homo sapiens), sequence (P04150 whole entry, looked up, the tested form may be a part): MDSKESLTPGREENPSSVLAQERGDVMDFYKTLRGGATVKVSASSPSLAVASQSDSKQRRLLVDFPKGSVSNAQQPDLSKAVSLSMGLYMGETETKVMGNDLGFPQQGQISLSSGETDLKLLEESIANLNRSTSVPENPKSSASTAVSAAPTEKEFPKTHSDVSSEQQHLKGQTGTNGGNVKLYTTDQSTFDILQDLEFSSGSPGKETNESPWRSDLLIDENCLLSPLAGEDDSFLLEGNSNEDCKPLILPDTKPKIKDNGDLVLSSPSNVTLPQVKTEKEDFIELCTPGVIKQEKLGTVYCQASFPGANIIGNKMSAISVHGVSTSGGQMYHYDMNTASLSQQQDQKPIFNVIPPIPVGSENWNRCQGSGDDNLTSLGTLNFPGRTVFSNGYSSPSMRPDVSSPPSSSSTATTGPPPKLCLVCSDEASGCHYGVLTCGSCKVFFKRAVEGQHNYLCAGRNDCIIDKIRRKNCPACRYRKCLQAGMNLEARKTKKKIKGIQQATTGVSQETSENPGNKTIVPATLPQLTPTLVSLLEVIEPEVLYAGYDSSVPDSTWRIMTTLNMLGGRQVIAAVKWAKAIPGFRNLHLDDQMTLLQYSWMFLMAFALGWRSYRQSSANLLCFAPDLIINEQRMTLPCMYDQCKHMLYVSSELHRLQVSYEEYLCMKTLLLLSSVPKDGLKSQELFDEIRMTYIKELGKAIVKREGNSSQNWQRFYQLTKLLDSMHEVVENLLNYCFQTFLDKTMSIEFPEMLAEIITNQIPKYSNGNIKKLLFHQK

[4] = target: Mitogen-activated protein kinase 10 (Mus musculus) (UniProt Q61831); test: JNK3 AlphaScreen Assay (AID 530; active = well fitted curve in either direction with a large enough effect, not every such curve was filed as active;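 note: kinase came from lysate of stimulated human HepG2 cells; signal reports phosphorylation of biotinylated GST-cJun 1-79 at Ser73 with 10 µM ATP; % is set by controls: 0 for no effect and ±100 for the full control effect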)
Outline: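 Pre-activated (IL-1β/TNFα) JNK3 in HepG2 lysates phosphorylates biotin-GST-cJun(1-79), 10 uM ATP; anti-phospho-cJun(Ser73) AlphaScreen read at room temperature, pH 7.6 Tris buffer. Compounds pre-incubated 15 min as titrations.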

[5] = target: 3',5'-cyclic-AMP phosphodiesterase 4B (Homo sapiens) (UniProt Q07343); test: qHTS Assay for Inhibitors of PDE-IV (AID 607; active = well fitted activation curve with a large enough effect in the main read-out, with a control signal flat, not every such curve was filed as active; note: % of control where 0% means no effect)
3',5'-cyclic-AMP phosphodiesterase 4B (Homo sapiens), sequence (Q07343 whole entry, looked up): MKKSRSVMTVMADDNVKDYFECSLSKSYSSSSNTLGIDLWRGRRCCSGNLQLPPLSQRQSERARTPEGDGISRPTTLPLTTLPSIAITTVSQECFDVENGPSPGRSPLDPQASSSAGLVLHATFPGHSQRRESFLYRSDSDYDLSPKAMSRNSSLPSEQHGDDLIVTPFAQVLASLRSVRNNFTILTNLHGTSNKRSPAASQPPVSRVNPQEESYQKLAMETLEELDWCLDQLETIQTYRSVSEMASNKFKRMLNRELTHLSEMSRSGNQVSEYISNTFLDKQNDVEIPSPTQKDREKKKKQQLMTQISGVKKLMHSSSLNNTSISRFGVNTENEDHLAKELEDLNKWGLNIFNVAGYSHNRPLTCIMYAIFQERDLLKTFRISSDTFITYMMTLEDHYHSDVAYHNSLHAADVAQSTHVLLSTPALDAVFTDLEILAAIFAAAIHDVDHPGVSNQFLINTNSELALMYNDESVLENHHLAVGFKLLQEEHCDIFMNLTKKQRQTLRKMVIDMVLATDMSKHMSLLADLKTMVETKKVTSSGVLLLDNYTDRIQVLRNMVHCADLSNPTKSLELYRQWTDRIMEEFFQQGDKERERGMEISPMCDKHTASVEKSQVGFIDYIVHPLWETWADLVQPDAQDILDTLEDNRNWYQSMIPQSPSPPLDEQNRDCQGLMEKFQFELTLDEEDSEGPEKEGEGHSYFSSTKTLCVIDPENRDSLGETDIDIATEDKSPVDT
Outline: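 The readout is membrane depolarisation from a cAMP-sensing CNG channel, detected with a potential dye at ex 535/em 590. Cells were HEK293-derived (endogenous PDE-IV) at 1000 cells/well, titrated up to 22.9 uM final.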

[6] = qHTS Assay for Lipid Storage Modulators (AID 1519; calls by dose curve); conditions: Drosophila S3 cells, BODIPY lipid droplet/cell ratio, laser cytometry, cells loaded with oleic acid
Outline: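 Cells seeded at 5,000 per well were treated with compounds over a concentration series and loaded with oleic acid (400 uM, as added). Lipid droplet fluorescence (488 nm excitation, 500-530 nm channel) was read by laser-scanning cytometry and normalized to 20 uM Triacsin C.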

[7] = target: ATP-dependent 6-phosphofructokinase (Trypanosoma brucei brucei) (UniProt O15648); test: qHTS Assay to Find Inhibitors of T. brucei phosphofructokinase: hit validation (AID 492961);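 note: luminescence reports ADP formed as PFK phosphorylates fructose-6-phosphate with ATP; % is set by controls: 0 for no effect and ±100 for the full control effect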
ATP-dependent 6-phosphofructokinase (Trypanosoma brucei brucei), sequence (O15648 whole entry, looked up): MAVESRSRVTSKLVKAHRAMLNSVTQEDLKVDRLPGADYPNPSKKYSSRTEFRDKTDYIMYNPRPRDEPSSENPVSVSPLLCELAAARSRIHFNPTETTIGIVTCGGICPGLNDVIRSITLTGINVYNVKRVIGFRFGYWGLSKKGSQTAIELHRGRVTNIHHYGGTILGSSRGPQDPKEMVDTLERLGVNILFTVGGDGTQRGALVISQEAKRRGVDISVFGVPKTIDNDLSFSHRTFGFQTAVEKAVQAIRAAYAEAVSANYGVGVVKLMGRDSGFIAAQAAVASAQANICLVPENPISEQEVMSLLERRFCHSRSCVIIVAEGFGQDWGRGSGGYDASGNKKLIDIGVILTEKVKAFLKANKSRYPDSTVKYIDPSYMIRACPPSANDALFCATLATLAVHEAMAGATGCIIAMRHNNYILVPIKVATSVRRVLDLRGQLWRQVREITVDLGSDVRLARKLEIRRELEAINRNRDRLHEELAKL
Outline: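 Inhibition of parasite PFK is measured as reduced ADP formation, quantified via luciferase after ATP depletion. Assay used 0.1 mM ATP, 0.5 mM F6P, 1.25 nM enzyme, 45 min incubation.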

[8] = target: Luciferin 4-monooxygenase (Photinus pyralis) (UniProt P08659); test: Biochemical firefly luciferase enzyme assay for NPC (AID 624030);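 note: purified P. pyralis luciferase at 10 nM with luciferin and ATP substrate; 0% = DMSO and -100% = full luciferase inhibition by PTC124 control; nearly all actives have a fitted effect of over 70% in size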
Luciferin 4-monooxygenase (Photinus pyralis), sequence (P08659 whole entry, looked up): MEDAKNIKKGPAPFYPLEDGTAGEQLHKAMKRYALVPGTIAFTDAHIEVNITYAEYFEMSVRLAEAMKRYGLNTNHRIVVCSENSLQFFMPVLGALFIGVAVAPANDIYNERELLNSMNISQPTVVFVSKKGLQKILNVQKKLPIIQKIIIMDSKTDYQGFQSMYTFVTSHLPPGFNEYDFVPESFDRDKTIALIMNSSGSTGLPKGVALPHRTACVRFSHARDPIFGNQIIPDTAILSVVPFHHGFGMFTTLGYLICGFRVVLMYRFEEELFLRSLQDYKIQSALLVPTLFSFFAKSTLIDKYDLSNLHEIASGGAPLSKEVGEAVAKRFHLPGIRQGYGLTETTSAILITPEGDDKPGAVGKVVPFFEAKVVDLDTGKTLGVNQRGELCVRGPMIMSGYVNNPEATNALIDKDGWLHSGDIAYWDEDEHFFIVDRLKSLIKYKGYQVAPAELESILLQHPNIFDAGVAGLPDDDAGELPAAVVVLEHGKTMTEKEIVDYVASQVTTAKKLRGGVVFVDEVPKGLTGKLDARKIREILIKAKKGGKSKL
Outline: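 Purified P. pyralis luciferase at 10 nM in 50 mM Tris Acetate (final), luminescence read within 5 minutes of enzyme addition to compounds. Activity normalised to PTC124 versus DMSO; concentration-response curves classed by r2, magnitude and activity.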

C2A = test: qHTS profiling for inhibitors of Plasmodium falciparum proliferation (AID 504749); note: nearly all actives have a fitted effect of over 60% in size; note: potency is the fitted concentration of half-maximal effect;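 for activity, negative = inhibition: 0% = DMSO vehicle and full inhibition = artemisinin control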; conditions: P. falciparum in erythrocytes, SYBR Green DNA, 72 h; series mostly up to 12.8 µM
Outline: (§1)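 P. falciparum-infected erythrocytes (0.3% parasitemia, 2.5% hematocrit) incubated with compound 72 h at 37 C, 5% CO2. Parasite DNA detected by SYBR Green after lysis, overnight at room temperature; normalised to 0.29 uM artemisinin and DMSO.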

CP252 = test: as above; conditions: P. falciparum in erythrocytes, SYBR Green DNA, 72 h; series mostly up to 12.8 µM
Outline: as §1

DIV14 = test: as above; conditions: P. falciparum in erythrocytes, SYBR Green DNA, 72 h; series mostly up to 12.8 µM
Outline: as §1

W2 = test: as above; conditions: P. falciparum in erythrocytes, SYBR Green DNA, 72 h; series mostly up to 12.8 µM
Outline: as §1

[9] = Stat Signaling Pathway (AID 446; active = well fitted curve in either direction with a large enough effect, not every such curve was filed as active)
Outline: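 Screening format detects activators and inhibitors alike: ME-180 SIE-bla cells stimulated at 40 pM IL-6 for 5 hrs with compound, then dual-emission beta-lactamase read at 405 nm excitation.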

[10] = target: Glucocorticoid receptor (Homo sapiens) (UniProt P04150); test: GR-EFC Redistribution (AID 451; calls by dose curve; note: potency is the fitted concentration of half-maximal effect); conditions: CHO-K1 GR-EFC translocation, beta-gal luminescence, 2 h
Outline: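 CHO-K1 cells expressing nuclear EA and GR-ED fragments of b-gal; compounds titrated up to 46 uM final, 2 h at 37 C. GR nuclear translocation read as complemented b-gal luminescence after 1 h RT detection.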

[11] = qHTS profiling for inhibitors of Plasmodium falciparum proliferation (AID 504749); note: nearly all actives have a fitted effect of over 60% in size; note: potency is the fitted concentration of half-maximal effect;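 for activity, negative = inhibition: 0% = DMSO vehicle and full inhibition = artemisinin control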; conditions: P. falciparum in erythrocytes, SYBR Green DNA, 72 h, at 12.8 µM (top of the series)
Outline: as §1

CP238 = test: as above; conditions: P. falciparum in erythrocytes, SYBR Green DNA, 72 h; series mostly up to 12.8 µM
Outline: as §1

JCK = test: as above; conditions: P. falciparum in erythrocytes, SYBR Green DNA, 72 h; series mostly up to 12.8 µM
Outline: as §1

N140 = test: as above; conditions: P. falciparum in erythrocytes, SYBR Green DNA, 72 h; series mostly up to 12.8 µM
Outline: as §1

SC27B = test: as above; conditions: P. falciparum in erythrocytes, SYBR Green DNA, 72 h; series mostly up to 12.8 µM
Outline: as §1

[12] = target: Ubiquitin carboxyl-terminal hydrolase 1 (Homo sapiens) (UniProt O94782); test: Inhibitors of USP1/UAF1: Pilot qHTS (AID 504865);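 note: rhodamine fluorescence freed from ubiquitin-rhodamine substrate followed over time; top concentration of the series differs between compounds; % is set by controls: 0 for no effect and ±100 for the full control effect; nearly all actives have a fitted effect of over 35% in size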
Ubiquitin carboxyl-terminal hydrolase 1 (Homo sapiens), sequence (O94782 whole entry, looked up): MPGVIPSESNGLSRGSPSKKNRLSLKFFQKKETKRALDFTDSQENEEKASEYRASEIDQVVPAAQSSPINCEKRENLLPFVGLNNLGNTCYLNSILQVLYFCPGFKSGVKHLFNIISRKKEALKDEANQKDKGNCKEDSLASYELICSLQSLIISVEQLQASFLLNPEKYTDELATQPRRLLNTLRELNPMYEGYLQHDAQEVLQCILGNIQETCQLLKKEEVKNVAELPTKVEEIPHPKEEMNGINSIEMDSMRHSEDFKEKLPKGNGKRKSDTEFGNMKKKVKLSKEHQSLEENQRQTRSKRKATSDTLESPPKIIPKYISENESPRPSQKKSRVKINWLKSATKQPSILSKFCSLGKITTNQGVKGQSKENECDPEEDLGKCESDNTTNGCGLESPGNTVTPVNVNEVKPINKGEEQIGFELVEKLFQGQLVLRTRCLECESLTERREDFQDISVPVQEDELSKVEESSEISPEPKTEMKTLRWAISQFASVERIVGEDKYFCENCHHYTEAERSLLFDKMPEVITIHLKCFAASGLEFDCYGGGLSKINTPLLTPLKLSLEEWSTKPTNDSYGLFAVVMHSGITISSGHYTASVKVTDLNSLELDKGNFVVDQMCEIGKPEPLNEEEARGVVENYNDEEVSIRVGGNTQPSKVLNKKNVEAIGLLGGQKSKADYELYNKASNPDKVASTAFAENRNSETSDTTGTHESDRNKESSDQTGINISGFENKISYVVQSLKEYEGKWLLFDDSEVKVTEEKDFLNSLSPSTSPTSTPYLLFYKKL
Outline: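 1nM USP1/UAF1 + cpd, 15 min RT; start w/ Ub-Rho 150nM final; kinetic FL 480/540 nm, 6 reads q60 s. Buffer 50mM HEPES pH 7.8, 0.5mM EDTA, 1mM TCEP, 0.01% Tween-20, 0.1 mg/ml BSA.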

[13] = measured here: cell count channel max response
[14] = measured here: lipid channel max response

CCC(=O)OCC(=O)[C@@]1(OC(=O)CC)[C@H](C)C[C@@H]2[C@@H]3[C@H]([C@@H](O)C[C@@]21C)[C@]1(C)C=CC(=O)C=C1C[C@@H]3Cl
active: Potency [3] 0.00423 µM | Potency (DIV14) 5.1 µM | Potency (W2) 1.61 µM
inactive: outcome [1] | activity change, negative = inhibition [2] 14% | Potency [4] | outcome [5] | activity change, negative = inhibition ([6]; at 25.7 µM (top of the series)) -4.84% | outcome [7] | Potency [8] | Potency (C2A) | Potency (CP252)
-12.3%: max response [6, 14]
-9.62%: max response [6, 13]

C#C[C@]1(O)CC[C@@H]2[C@H]3CCC4=CCCC[C@@H]4[C@@H]3CC[C@@]21C
-10.1%: max response [6, 14]
inactive: outcome [1] | outcome [9] | Potency [3] > 20.6 µM | Potency [10] > 20.6 µM | Potency [4] | outcome [5] | activity change, negative = inhibition ([6]; at 25.7 µM (top of the series)) -4.16% | outcome [7] | Potency [8] | activity, negative = inhibition ([11]; parasite line A) 11.7% | activity, negative = inhibition ([11]; parasite line B) 0.61% | Potency (C2A) | Potency (CP238) | Potency (CP252) | Potency (DIV14) | Potency (JCK) | Potency (N140) | Potency (SC27B) | Potency (W2)
-7.9%: max response [6, 13]

O=C1OCCN1/N=C\c1ccc([N+](=O)[O-])o1
-14.3%: max response [6, 14]
-13.3%: max response [6, 13]
inactive: outcome [1] | activity change, negative = inhibition [2] -2.86% | outcome [9] | Potency [10] > 20.6 µM | Potency [4] | outcome [5] | activity change, negative = inhibition ([6]; at 25.7 µM (top of the series)) -2% | Potency [12]

C[C@H](CCC(=O)O)[C@H]1CC[C@@H]2[C@@H]3[C@@H](O)C[C@H]4C[C@@H](O)CC[C@@]4(C)[C@H]3CC[C@@]21C
-2.48%: max response [6, 13]
-0.386%: max response [6, 14]
inactive: outcome [1] | activity change, negative = inhibition [2] 14.2% | outcome [9] | Potency [4] | outcome [5] | activity change, negative = inhibition ([6]; at 25.7 µM (top of the series)) -0.554% | outcome [7] | Potency [12] | Potency [8] | Potency (C2A) | Potency (CP238) | Potency (CP252) | Potency (DIV14) | Potency (JCK) | Potency (N140) | Potency (W2)

COc1cc(C2Oc3cc(C4Oc5cc(O)cc(O)c5C(=O)C4O)ccc3OC2CO)ccc1O (stereo not drawn)
24.8%: max response [6, 14]
inactive: outcome [1] | activity change, negative = inhibition [2] 22.6% | outcome [9] | activity change, negative = inhibition ([6]; at 57.5 µM (top of the series)) 18.7%
5.37%: max response [6, 13]

Cc1ccccc1OC[C@H](O)CO
inactive: outcome [1] | activity change, negative = inhibition [2] 11.2% | outcome [9] | Potency [10] > 20.6 µM | Potency [4] | outcome [5] | activity change, negative = inhibition ([6]; at 25.7 µM (top of the series)) -0.676% | Potency [12]
-5.46%: max response [6, 14]
-3.4%: max response [6, 13]

NCCC[C@H](N)CC(=O)N[C@H]1CNC(=O)[C@@H]([C@@H]2C[C@H](O)N=C(N)N2)NC(=O)/C(=C/NC(N)=O)NC(=O)[C@@H](CO)NC(=O)[C@@H](CO)NC1=O (β3hOrn-[Dap][dS][dS][ΔAla(Z-3-ureido)][X1]; lactam 1-C)
-7.09%: max response [6, 13]
inactive: outcome [1] | activity change, negative = inhibition [2] -11.1% | outcome [9] | Potency [4] | outcome [5] | activity change, negative = inhibition ([6]; at 25.7 µM (top of the series)) 0.925% | Potency [12]
-7.39%: max response [6, 14]
